RGS8-Gao reg – RGS8-Galphao binding modulators, primary screen, biochemical, multiplexed bead flow cytometry. actives lie on both sides. response (percent of control binding), % at 10 µM. 220,000 tested, 0.34% active. AID 1423, 2008; in the data active means response below about 60% or above about 140%; inactive means in between;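 further: Galphao activated as the GDP aluminium fluoride complex binding bead-coupled RGS8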
Target sequence (P09471 whole entry, looked up): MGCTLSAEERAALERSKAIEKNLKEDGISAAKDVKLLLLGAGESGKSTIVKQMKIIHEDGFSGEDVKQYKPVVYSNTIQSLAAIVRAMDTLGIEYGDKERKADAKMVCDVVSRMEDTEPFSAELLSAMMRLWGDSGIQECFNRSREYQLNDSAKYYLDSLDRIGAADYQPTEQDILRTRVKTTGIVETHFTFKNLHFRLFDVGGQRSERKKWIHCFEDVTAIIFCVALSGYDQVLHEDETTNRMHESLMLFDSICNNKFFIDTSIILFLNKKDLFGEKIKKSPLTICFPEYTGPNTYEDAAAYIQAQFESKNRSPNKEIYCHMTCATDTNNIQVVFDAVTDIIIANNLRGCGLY
GSH fluor – compound fluorescence on glutathione beads, profiling panel, artefact control, biophysical, 488/530 nm, flow cytometry; GSH beads flow cytometry, compound fluorescence 488/530 nm; hits give high values; AID 1776, 2009; fluorescence (KMESF) at 10 µM; 190,000 tested, 0.25% active; in the data active means fluorescence above about 89;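 further: glutathione beads carrying GST-tagged Bcl family fusion proteins plus one bare bead set; values are compound well signal with DMSO vehicle wells as background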
Avidin fluor – green autofluorescence of compounds with avidin beads – biophysical, 488/530 nm, flow cytometry, artefact control, profiling panel; fluorescence (KMESF) at 10 µM; 220,000 tested, 0.38% active; AID 1775, 2009; compound fluorescence 488/530 nm; hits give high values; in the data active means fluorescence above about 47
RGS7-Gao – RGS7-Galphao binding modulators, primary screen, biochemical, multiplexed bead flow cytometry. actives lie on both sides. binding response (% of control), % at 10 µM. 220,000 tested, 0.35% active. AID 1439, 2008; in the data active means binding response below about 49% or above about 150%; inconclusive means no clear call, values can overlap the other calls; inactive means in between;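 further: fluorescent Galphao held in activated GDP-AlF4 state binding bead-coupled RGS7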
RGS4-Gao reg – modulators of RGS4 binding to Galphao, primary screen, biochemical, multiplexed bead flow cytometry. binding response (% of control), % at 10 µM. actives lie on both sides. 220,000 tested, 0.33% active. Guanine nucleotide-binding protein G(o) subunit alpha (Homo sapiens), P09471; in the data active means binding response below about 49% or above about 150%; inactive means in between;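 further: fluorescent Galphao activated with aluminum fluoride binding bead-coupled RGS4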
RGS16-Gao HTS – modulators of RGS16 binding to Galphao, primary screen, biochemical, human proteins, multiplexed bead flow cytometry. Regulator of G-protein signaling 16 (Homo sapiens) + Guanine nucleotide-binding protein …. bead-based flow cytometry RGS16-Galphao binding, fluorescence; actives lie on both sides. binding response (% of control), % at 10 µM. 220,000 tested, 0.38% active;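 further: Galphao activated by GDP with aluminum fluoride before binding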
RGS-Gao – modulators of RGS–Galpha-o binding, primary screen, biochemical, multiplexed beads, flow cytometry, RGS4/7/8/16/19 | 1,600 tested, 99% active | RGS4–Galpha-o binding response, % at 10 µM | AID 1504, 2009 | multiplexed bead flow cytometry | shares compounds with RGS16-Gao HTS;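 further: fluorescently labeled Galpha-o bound to GDP with aluminium fluoride binding biotinylated RGS beads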
Biotin-avidin – disruption of biotin probe capture by avidin, counter-screen for RGS protein interaction modulators, biochemical, flow cytometry, bead-based; shares compounds with RGS16-Gao HTS; streptavidin beads, fluorescein-biotin binding; inhibition, % at 10 µM; 1,700 tested, under 10 active;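 active means inhibition above 50%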;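 further: median green fluorescence of gated singlet beads compared with DMSO control wells; 0% = DMSO wells and 100% = complete loss of bead fluorescence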
RGS8-Gao single – RGS8-Galphao binding modulators, confirmation, biochemical, multiplexed bead flow cytometry, single concentration; shares compounds with RGS16-Gao HTS; bead-based flow cytometry RGS8-Galphao binding, fluorescence; actives lie on both sides; binding response (% of control), % at 10 µM; 1,700 tested, 3% active; AID 1836, 2009; in the data active means binding response below about 72% or above about 130%; inactive means in between;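 further: Galphao activated as GDP AlF4 complex before binding bead RGS8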
RGS7-Gao single – RGS7-Galphao binding modulators, confirmation, biochemical, multiplexed bead flow cytometry, single concentration; 1,700 tested, 7.8% active; shares compounds with RGS16-Gao HTS; response (percent of control binding), % at 10 µM; bead-based flow cytometry RGS7-Galphao binding; actives lie on both sides; in the data active means response below about 75% or above about 130%; inactive means in between;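 further: fluorescent Galphao activated with GDP and aluminum fluoride binding bead-coupled RGS7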
RGS16-Gao conf – modulators of RGS16-Galphao protein binding, confirmation, biochemical, single concentration, multiplexed bead flow cytometry; 1,700 tested, 4% active; response (% of control binding), % at 10 µM; AID 1838, 2009; shares compounds with RGS16-Gao HTS; bead-based flow cytometry; actives lie on both sides; in the data active means response below about 74% or above about 130%; inactive means in between;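 further: Galphao activated as the GDP aluminium fluoride complex binding bead-coupled RGS16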
RGS4-Gao confirm – modulators of RGS4-Galphao protein binding, confirmation, biochemical, single concentration, multiplexed bead flow cytometry. shares compounds with RGS16-Gao HTS. actives lie on both sides. binding response (% of control), % at 10 µM. 1,700 tested, 4% active; in the data active means binding response below about 74% or above about 130%; inactive means in between
RGS19-Gao single – regulators of RGS19-Galphao binding, confirmation, biochemical, single point, multiplexed bead flow cytometry; shares compounds with RGS16-Gao HTS; AID 1841, 2009; 1,700 tested, 5% active; bead-based flow cytometry RGS19-Galphao binding; actives lie on both sides; response (percent of control binding), % at 10 µM; in the data active means response below about 50% or above about 160%; inactive means in between;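 further: 100% = no compound control and 0% = blank background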
Target sequence (P09471 whole entry, looked up): as above
Target sequence (P49795 whole entry, looked up): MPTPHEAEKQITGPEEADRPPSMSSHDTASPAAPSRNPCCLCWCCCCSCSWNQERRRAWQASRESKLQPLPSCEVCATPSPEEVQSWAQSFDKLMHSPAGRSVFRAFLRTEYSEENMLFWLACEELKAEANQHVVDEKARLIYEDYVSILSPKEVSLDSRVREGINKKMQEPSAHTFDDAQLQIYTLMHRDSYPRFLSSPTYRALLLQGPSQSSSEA
* = called active by the depositor; i = inactive; ? = inconclusive; . = not tested or not shown; [ ] = another dose, or the depositor's remark. Hits are enriched below; roughly 1.2% of the tested compounds scored in any of these assays. Unless noted, how the calls were made is not given here.

SMILES	RGS8-Gao reg	GSH fluor	Avidin fluor	RGS7-Gao	RGS4-Gao reg	RGS16-Gao HTS	RGS-Gao	Biotin-avidin	RGS8-Gao single	RGS7-Gao single	RGS16-Gao conf	RGS4-Gao confirm	RGS19-Gao single
O=C1CSC(c2ccccn2)N1c1ccc(C(F)(F)F)cc1 (stereo unspecified)	98	.	9	?	101	99	.	.	.	.	.	.	.
Cc1c(Cl)cccc1NC(=S)NC(=O)CCN1C(=O)c2ccccc2C1=O	62	5	0	47*	49*	61	.	0	108	104	111	106	106
COc1ccc(-c2cc(C(F)(F)F)nc(SCC(=O)NCc3cnn(C)c3C)n2)cc1OC	106	10	5	103	103	109	.	.	.	.	.	.	.
Cc1cc2cc(CCNC(=O)c3cccc([N+](=O)[O-])c3)c(=O)[nH]c2cc1C	61	10	0	37*	35*	37	.	0	100	100	100	99	104
Cc1cccc(OCc2nnc(SCc3cc(=O)[nH]c4ccccc34)n2-c2ccccc2)c1	97	11	6	103	101	69	.	.	.	.	.	.	.
CC12CC3(C)CC(C)(C1)CC(C(=O)NC(=S)N1CCCC1)(C2)C3	99	22	7	93	98	96	.	.	.	.	.	.	.
O=C(O)CCSc1ncnc2sc(-c3ccccc3)cc12	114	.	86*	?	262*[activator]	236*[activator]	.	0	98	101	98	100	113
CC(=O)Nc1nc(C)c(CCCOc2ccc([N+](=O)[O-])cc2)c(=O)[nH]1	103	.	47*	?	153*[activator]	128	.	1	103	108	107	105	95
Cc1ccc(C)c(NC(=O)CSc2nnc(-c3ccccc3)n2N)c1	141*[activator]	27	6	112	119	428	119*	-1	100	95	101	98	91
N#Cc1ccc(OCC(=O)N/N=C/C2CC=CCC2)cc1 (stereo unspecified)	102	14	9	?	101	98	.	.	.	.	.	.	.
CCOC(=O)C1(CC2CC2)CCN(S(=O)(=O)/C=C/c2ccccc2)CC1	69	22	7	50	58	58	.	.	.	.	.	.	.
COc1ccc(C2=[N+](C)CCn3cccc32)c(OC)c1	124	10	16	142	160*[activator]	205*[activator]	.	0	109	119	117	115	111
COC(=O)c1nc(-c2ccccc2)oc1N1CCOCC1	96	11	12	?	97	95	.	.	.	.	.	.	.
CCOc1ccc2nc3c(cc2c1)CN(CCCO)C(=NCCOC)S3	7.0*	18	-3	-5.5*	-8.3*	-10*	.	i	97	93	99	97	92
Cc1cc2nccc(-c3ccc(Cl)c([N+](=O)[O-])c3)n2n1	100	11	23	99	100	100	.	.	.	.	.	.	.
COC(=O)c1cc(C(=O)Nc2ccc(C)cn2)cc([N+](=O)[O-])c1	.	17	.	.	.	.	.	1	101	75*	90	88	51
Cc1nnc(SCCN2CCOCC2)c2nn(-c3ccccc3F)c(C)c12	121	3	13	109	110	180*[activator]	110*	0	110	111	113	109	112
CC(C)N1CN(c2ccccc2)C(=S)N(c2ccccc2)C1	98	.	8	?	102	104	.	.	.	.	.	.	.
CCOC(=O)CCC(=O)Nc1cccc([N+](=O)[O-])c1	106	7	1	103	101	115	.	.	.	.	.	.	.
Cc1nnsc1Sc1ccccc1	102	17	10	103	105	104	.	.	.	.	.	.	.
CSCC[C@H](NC(=O)COc1ccc(Cl)cc1)c1nc2ccccc2[nH]1	124	18	14	108	112	203*[activator]	112*	-3	102	98	98	99	108
Cc1nn(Cc2ccc(F)cc2)c2sc(C(=O)Nc3ccccc3N3CCOCC3)cc12	83	7	6	91	89	15*	89*	0	98	92	99	98	97
NC(=O)CSc1nnc(-c2ccc(S(=O)(=O)N3CCCCC3)cc2)n1-c1ccccc1	114	17	11	111	125	335*[activator]	125*	1	106	98	106	105	105
CC(C)Cn1c(-c2nn(C)cc2Cl)n[nH]c1=S	59*	22	4	45*	49*	41	.	-1	97	111	97	104	91
O=C(NCc1cccnc1)c1ccc(COc2ccc(Cl)cc2Cl)o1	99	19	10	99	101	101	.	.	.	.	.	.	.
Cc1nnc(N2CCOCC2)c2nn(-c3ccccc3)c(C)c12	147*[activator]	11	11	146	149	221	149*	1	103	117	105	113	103
Cc1c(NC(=S)NC(=O)C(C)(C)C)c(=O)n(-c2ccccc2)n1C	89	8	1	99	95	63	.	.	.	.	.	.	.

From PubChem BioAssay
